Growth data for 30 compounds are collected here from the supplement of paper PMC12494721.

Counter-ions that a name gives are not always drawn.

This test has as its system Clostridium sporogenes DSM 1664. As to the kind of experiment: growth (OD595) fold change vs plate DMSO controls (fold change (ratio)); higher = more growth. Conditions: incubation time: 27 h, anaerobic, 37 °C. The method in brief:
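Growth is calculated as fold change against the median of the DMSO control wells on each plate. Readings at 595 nm from anaerobic mGAM cultures (96-well, 27 h, 37 °C) were blank-subtracted, background-corrected with 20 µM compound solutions in water, and converted to OD by a calibration factor of 5. Fold changes above 1.5 were recorded as NA, and results are means of 2 biological replicates.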
With `CC#C[C@]1(O)CC[C@H]2[C@@H]3CCC4=CC(=O)CCC4=C3[C@@H](c3ccc(N(C)C)cc3)C[C@@]21C` [Mifepristone] (20 µM), the growth came to 1.19. As for `C[C@]12CC[C@@H]3c4ccc(O)cc4CC[C@H]3[C@@H]1CCC2=O` [Estrone] (20 µM), the growth was 1.03.

Turning to `O=C(O)c1cccnc1Nc1cccc(C(F)(F)F)c1` [Niflumic acid] (20 µM), the growth amounted to 0.913. With `OCCN1CCN(CCCN2c3ccccc3C=Cc3ccccc32)CC1` [Opipramol dihydrochloride] (20 µM) the figure was 1.12; with `COCC1=C(C(=O)OC(C)OC(=O)OC(C)C)N2C(=O)[C@@H](NC(=O)/C(=N\OC)c3csc(N)n3)[C@H]2SC1` (stereo not given in full) [Cefpodoxime proxetil] (20 µM), 1.05; with `CN(CCOc1ccc(CC2SC(=O)NC2=O)cc1)c1ccccn1` (stereo not given) [Rosiglitazone hydrochloride] (20 µM), 1.05.

As to `CC(C(=O)O)c1ccc(-c2ccccc2)c(F)c1` (stereo not given) [Flurbiprofen] (20 µM), the growth was 0.961. On to `CCCCc1oc2ccc(NS(C)(=O)=O)cc2c1C(=O)c1ccc(OCCCN(CCCC)CCCC)cc1` [Dronedarone hydrochloride] (20 µM), for which the growth was 0.948. For `O=C(COc1ccc(Cl)cc1)N1CCN(Cc2ccc3c(c2)OCO3)CC1` [Fipexide hydrochloride] (20 µM) the value was 1.05. As to `CCCCCCCCCCCCCCCC[N+](C)(C)CCN(Cc1ccc(OC)cc1)c1ncccn1` [Thonzonium bromide] (20 µM), the growth amounted to 0.856. On to `C#C[C@]1(O)CC[C@H]2[C@@H]3CCc4cc(OC)ccc4[C@H]3CC[C@@]21C` [Mestranol] (20 µM), for which the growth turned out to be 0.992. Consider `OC(CCN1CCCCC1)(c1ccccc1)C1CCCCC1` (stereo not given) [Trihexyphenidyl-D,L hydrochloride] (20 µM), for which the growth is 1.05. With `O=C(Cn1cnnn1)N[C@@H]1C(=O)N2C(C(=O)O)=C(CSc3nncs3)CS[C@H]12` [Ceftezole] (20 µM) the figure was 0. For `CCOc1ccc(NC(N)=O)cc1` [(4-Ethoxyphenyl)urea] (50 µM) the value was 1.13.

On to `NC(=O)c1ncn([C@@H]2O[C@H](CO)[C@@H](O)[C@H]2O)n1` [Ribavirin] (20 µM), for which the growth turned out to be 1.13.

On to `CC1(C)S[C@@H]2[C@H](NC(=O)C(C(=O)O)c3ccccc3)C(=O)N2[C@H]1C(=O)O` (stereo not given in full) [Carbenicillin disodium salt] (20 µM), for which the growth came out at 0. Regarding `O=C(c1ccccc1)c1ccc2n1CCC2C(=O)O` (stereo not given) [Ketorolac tromethamine] (20 µM), the growth came to 0.909. With `CN(C(=O)CN(CCO)CC(=O)N(C)C(C)(C)Cc1ccccc1)C(C)(C)Cc1ccccc1` [Oxethazaine] (20 µM) the figure was 1.23. With `CCOC(=O)[C@H](CCc1ccccc1)N[C@@H](C)C(=O)N1Cc2ccccc2C[C@H]1C(=O)O` [Quinapril hydrochloride] (20 µM) the figure was 1.03; with `CC[N+]1(CC)CCC(=C(c2ccccc2)c2ccccc2)C1C` (stereo not given) [Prifinium Bromide] (20 µM), 1.1. With `O=P(O)(O)C(Cl)(Cl)P(=O)(O)O` [Clodronate disodium] (20 µM) the figure was 0.99; with `CCOC(=O)[C@@](C)(N)Cc1ccc(O)c(O)c1` [Methyldopate hydrochloride] (20 µM), 0.926; with `O=C(NCCO[N+](=O)[O-])c1cccnc1` [Nicorandil] (20 µM), 1.03. As for `CN1CCN(c2c(F)cc3c(=O)c(C(=O)O)cn(CCF)c3c2F)CC1` [Fleroxacin] (20 µM), the growth was determined as 0. For `Cn1c(=O)c2c(ncn2CC(=O)O)n(C)c1=O` [Acefylline] (20 µM), the growth was determined as 0.895. With `CC(=O)[C@H]1CC[C@H]2[C@@H]3C[C@H](C)C4=CC(=O)CC[C@]4(C)[C@H]3[C@@H](O)C[C@]12C` [Medrysone] (20 µM), the growth was 1.08. With `C=C1c2c(Cl)ccc(O)c2C(O)=C2C(=O)[C@]3(O)C(O)=C(C(N)=O)C(=O)[C@@H](N(C)C)[C@@H]3[C@@H](O)[C@H]12.O=C(O)c1cc(S(=O)(=O)O)ccc1O` [Meclocycline sulfosalicylate] (20 µM) the figure was 0.0138. With `N[C@@H](CSCCCO)C(=O)O` [Fudosteine] (20 µM) the figure was 0.96; with `CC1=C(C(=O)O)N2C(=O)[C@@H](NC(=O)[C@H](N)C3=CCC=CC3)[C@H]2SC1` [Cephradine monohydrate] (20 µM), 1.11.

Consider `Nc1ncnc2c1ncn2[C@@H]1O[C@H](CO)[C@@H](O)[C@@H]1O` [Vidarabine] (20 µM), for which the growth was determined as 1.1.
